In PubChem BioAssay AID463173 (ICCB-Longwood Screening Facility, Harvard Medical School, 2010):
Out of some 52,000 compounds screened, about 1,700 (3.3%) were called active. No stated cut-off is given here; in the data, active means survival mostly below about 52% (no sharp cut-off); inactive means mostly above about 56%. What follows is part of a selection rich in actives, with near analogues and random picks from the rest.

system: Wild type; test: growth inhibition of S. aureus wild type versus tarO mutant, primary screen, teichoic acid synthesis inhibitors, RN4220, OD600 (AID 463173); conditions: S. aureus RN4220 wild type/DeltatarO growth, OD600, 18 h, hits give low values, screened at 18.75 µg/mL (by protocol)

SMILES	survival
COc1ccc(Cl)cc1NC(=O)C1CCN(c2nnc(C)c3c(C)n(-c4ccccc4)nc23)CC1	66% (inactive)
COc1ccc(S(=O)(=O)c2cnc3cc(OC)c(OC)cc3c2N2CCCC(C)C2)cc1 (centres undefined)	84% (inactive)
O=C(Cc1cccs1)NC1CC(=O)N(c2ccc(F)cc2)C1 (centres undefined)	95% (inactive)
Cc1ccc(/C=N/NC(=O)C2=NNC(=O)C2C)o1 (centres undefined)	107% (inactive)
O=C(CN(c1ccc(Cl)c(C(F)(F)F)c1)S(=O)(=O)c1ccccc1)Nc1cccnc1	64% (inactive)
COc1cccc(CNC(=O)Cn2c(SCC(=O)Nc3ccc(F)cc3)nc3ccccc32)c1	0% (active)
O=C(NCc1ccc(F)cc1)c1cc(-c2ccc(Cl)cc2)n[nH]1	94% (inactive)
CCOC(=O)c1cccc(NC(=O)CCSCCc2ccccn2)c1	68% (inactive)
Cc1c(Cl)cccc1NS(=O)(=O)c1ccc2[nH]cc(C(=O)NC3CCCC3)c(=O)c2c1	11% (active)
CCN(CC)S(=O)(=O)c1ccc2c(c1)N(CC(=O)Nc1c(C)cccc1C)C(=O)C1CCCN21 (centres undefined)	73% (inactive)
CCCCN(C)C(=O)C1CCC(Cn2c(=O)[nH]c3ccsc3c2=O)CC1 (centres undefined)	-2% (active)
Cc1cccc(-c2noc(-c3ccc(NCc4cccnc4)c([N+](=O)[O-])c3)n2)c1	81% (inactive)
CCc1ccccc1N(CC)C(=O)c1cc2c(s1)-c1ccccc1SC2	-1% (active)
CCC(C(=O)OCc1cc(=O)n2nc(CCOC)sc2n1)c1ccccc1 (centres undefined)	136% (inactive)
CCOC(=O)C(Cc1c[nH]c2ccccc12)NC(=O)COc1ccc(CC)cc1 (centres undefined)	32% (inactive)
CCOc1ccc(CCNC(=O)CS(=O)(=O)Cc2nc(-c3cccc(Cl)c3)oc2C)cc1	82% (inactive)
Oc1ccccc1C(C#Cc1ccccc1)N1CCOCC1 (centres undefined)	110% (inactive)
CCOC(=O)c1cccc(NC(=O)N2CCC(CN3CCc4ccccc4C3)CC2)c1	71% (inactive)
N#Cc1nc(COc2cccc(Cl)c2)oc1NCCc1ccccc1	19% (inactive)
CCCCOc1ccc(C(=O)N(Cc2nc(-c3ccc(Cl)cc3)no2)C(C)C)cc1	85% (inactive)
NC(=S)N/N=C/c1ccc(Sc2cccc3cccnc23)o1	115% (inactive)
CCCCn1c(Cc2ccccc2)nnc1SCC(=O)NC	104% (inactive)
O=C(C1CCN(c2ncnc3c2nc2n3CCCCC2)CC1)N1CCN(c2ccccc2F)CC1	82% (inactive)

SMILES	survival
Cc1ccc(C(=O)NCC(c2ccc3c(c2)OCO3)N2CCN(c3ccc(F)cc3)CC2)cc1 (centres undefined)	68% (inactive)
COc1ccc(CN(C(=O)c2cc(=O)c3ccccc3o2)C2CCS(=O)(=O)C2)cc1OC (centres undefined)	118% (inactive)
COc1ccc(-c2cc3nccc(-c4cc(Cl)c(C)cc4O)n3n2)cc1	82% (inactive)
O=c1oc2ccccc2n1CCCOc1ccccc1Cl	0% (active)
CCN(CC)CCn1c(-c2ccccc2)csc1=Nc1ccccc1	45% (inactive)
CCOc1ccc(-c2cc(NC(=O)Nc3ccc(Cl)cc3)c(C(=O)OC)s2)cc1	88% (inactive)
CCn1c(CNC(=O)c2ccc(OC)cc2)nnc1SCC(=O)Nc1cccc(C)c1	119% (inactive)
Cc1ccc2cccc(NC(=O)c3ccc(-c4cccc(Cl)c4)o3)c2n1	66% (inactive)
COc1cccc(CNC(=O)c2ccc(NC(=O)N3CCCCc4ccccc43)cc2)c1OC	73% (inactive)
CCN(C(=O)C(=O)Nc1ccc2nc3n(c(=O)c2c1)CCCCC3)c1ccc(F)cc1	94% (inactive)
Cc1ccccc1-c1nc(CS(=O)(=O)CC(=O)NCCCc2ccccc2)c(C)o1	138% (inactive)
Cc1ccc(Cl)cc1NC(=O)CN1C(=O)C(C)(C)c2cc(S(=O)(=O)N3CCCCC3)ccc21	1% (active)
O=C(NC1CCCCCC1)c1cc2c(Cl)nc3ccccc3c2s1	123% (inactive)
O=C(NCCc1ccc(Cl)cc1)C(=O)NCC(c1ccco1)S(=O)(=O)c1cccs1 (centres undefined)	-3% (active)
Cc1ccccc1CNC(=O)Cc1csc2ccccc12	94% (inactive)
O=C(Nc1ccccc1Cl)c1sc2cccc(Cl)c2c1Cl	72% (inactive)
Cc1csc2nc(COC(=O)c3ccccc3NC(=O)c3ccc(F)cc3)cc(=O)n12	14% (active)
CCOC(=O)c1ccc(CSc2nnc3cc(C)c4ccccc4n23)cc1	108% (inactive)
CCCCCn1c(=O)[nH]c2cc(C(=O)NCc3ccccc3)ccc2c1=O	83% (inactive)
O=C(CSc1nnc2[nH]c(=O)cc(-c3ccccc3)n12)Nc1ccc(F)cc1F	94% (inactive)
CC(C)Cn1c(=O)c2ccccc2n2c(CCC(=O)NCc3ccc(Cl)cc3)nnc12	92% (inactive)
Cc1ccccc1Cn1c2ccccc2c2cnn(CC(=O)NC3CCC(C)CC3)c(=O)c21 (centres undefined)	78% (inactive)
CCn1nnc2cc(C(=O)Nc3ccc(OC)cc3)ccc21	73% (inactive)

SMILES	survival
CC1CCN(C(=O)Cn2cc(SCC(=O)Nc3ccccc3C(F)(F)F)c3ccccc32)CC1	105% (inactive)
Cc1ccc(-c2cnc(NCc3ccc(C(C)C)cc3)n2C)cc1	-13% (active)
Cc1ccc(NC(=O)Cn2cc(C#N)c3ccccc32)cc1	113% (inactive)
CCCCOc1ccc(C2=NC(c3ccncc3)=Nc3ccc(Br)cc3N2)cc1	-4% (active)
COc1ccccc1N1CCN(C(=O)c2cnn(-c3ccc(C)c(C)c3)c2C2CCN(C(=O)OC(C)(C)C)CC2)CC1	99% (inactive)
CCCSc1ncc(Cl)c(C(=O)Nc2ccc(S(=O)(=O)N(C)c3ccccc3)cc2)n1	84% (inactive)
CCc1ccc(CNc2ncc(-c3cccc(OC)c3)n2C)cc1	4% (active)
O=c1c(NCc2ccccc2Cl)nccn1-c1ccccc1	-1% (active)
Fc1ccc(Nc2ncnc3c2nc2n3CCCC2)cc1	76% (inactive)
COc1ccc2cc(CNc3ccccc3)c(=O)n(CC(=O)Nc3ccc(C)cc3C)c2c1	-2% (active)
CCCNC(=O)c1ccc2c(c1)sc1nc(-c3ccc(C)cc3)cn12	103% (inactive)
Clc1cccc(N2CCN(c3ncnc4c3nc3n4CCCCC3)CC2)c1	3% (active)
Cc1ccccc1-c1ncnn1-c1sc2c(c1C#N)CCCCC2	65% (inactive)
CCOc1ccc(-n2c(SCC(=O)N3CCCC3)nc3c([nH]c4ccccc43)c2=O)cc1	73% (inactive)
CC1CCN(CC(=O)N2CCCc3c2c(=O)oc2ccc(OCc4ccccc4)cc32)CC1	86% (inactive)
CC(C(=O)N1CCCCC1)N1CCC(N2CCCCC2)CC1 (centres undefined)	93% (inactive)
COc1cccc(NCc2nnc3n2CCCCC3)c1	83% (inactive)
C=CCC(CC=C)(CNC(=O)C(=O)Nc1ccc(Br)cc1)c1ccc(OC)c(OC)c1	90% (inactive)
NC(=Nc1ccccc1)SC1CC(=O)N(c2ccccc2)C1=O (centres undefined)	113% (inactive)
Cc1ccc(NC(=O)Cn2c(=O)n(CCC(C)C)c(=O)c3cccnc32)cc1C	90% (inactive)
CCOc1ccc(-c2csc(/C(C#N)=C/c3ccc(Br)cc3)n2)cc1	71% (inactive)
O=C(O)CC1=C(c2cccs2)CCC1=O	105% (inactive)
Cc1ccc(-c2nc(CS(=O)(=O)CC(=O)N3CCN(c4cccc(C)c4C)CC3)c(C)o2)cc1	129% (inactive)

SMILES	survival
Cc1cc(C)c(-c2n[nH]c3c2C(c2ccccc2F)N(CCO)C3=O)c(O)c1 (centres undefined)	83% (inactive)
CCn1cc2nc(SCc3cccc(C(F)(F)F)c3)n(Cc3ccc(Cl)cc3)c(=O)c2n1	146% (inactive)
Cc1ccc(C)c(C(=O)COC(=O)CCCC(=O)Nc2cc(C(F)(F)F)ccc2Cl)c1	45% (inactive)
Oc1cc2ccsc2c2ccccc12	18% (active)
Cc1ccc(Nc2c(-c3ccc(N4CCOCC4)cc3)nc3c(C)cccn23)cc1	83% (inactive)
COc1ccc(Nc2cc(C(=O)NCc3cccs3)c3ccccc3n2)cc1	145% (inactive)
COc1ccccc1NC(=O)C1=C(C)Nc2c(C(=O)Nc3cccc(C)c3)cnn2C1c1ccccc1Cl (centres undefined)	-6% (active)
O=C(CSc1nc2ccccc2o1)NC1CC1	86% (inactive)
CCC(C)(C)n1nnnc1C(c1ccccc1OC)N1CCN(C(=O)c2ccco2)CC1 (centres undefined)	105% (inactive)
CC(C)c1cc(C(=O)NC(C)c2ccccc2)no1 (centres undefined)	81% (inactive)
COc1cccc(NC(=O)Cn2c(=O)n(Cc3ccc4c(c3)OCO4)c(=O)c3oc4ccccc4c32)c1	80% (inactive)
CC(C)C(=O)Nc1ccc2nc(SCCOc3ccccc3)sc2c1	93% (inactive)
COc1ccc(Br)cc1S(=O)(=O)Nc1cc(-c2cn3ccccc3n2)ccc1C	63% (inactive)
Cn1ncc(Cl)c1C(=O)O	95% (inactive)
COc1cc(C2CC(=O)N(Cc3cccc(F)c3)c3ccccc3S2)cc(OC)c1OC (centres undefined)	83% (inactive)
CC1=C(C(=O)Nc2cccc(Cl)c2C)C2(CCCCCC2)OC1=O	-2% (active)
CCOc1ccc(CCNC(=O)C2COc3ccccc3C2)cc1OCC (centres undefined)	-2% (active)
COCCCNC(=O)c1cc(-c2cccnc2)nc2ccccc12	118% (inactive)
CCOC(=O)N1CCC(NC(=O)c2cnn(-c3cccc(Cl)c3C)c2C2CCN(C(=O)OC(C)(C)C)CC2)CC1	-3% (active)
COc1ccc(C)cc1NC(=O)c1cc2c(s1)-c1ccccc1SC2	46% (inactive)
